Consider eleven molecules from PubChem BioAssay.

The target in the assay is Fibroblast growth factor 10 (Homo sapiens) (UniProt O15520). Description: compounds binding fibroblast growth factor 10 – biochemical, small-molecule microarray, 635 nm fluorescence, primary screen (AID 1102). The settings on record: FGF10 binding, fluorescence 635 nm, higher = more signal.
Sequence of Fibroblast growth factor 10 (Homo sapiens) (O15520 whole entry, looked up): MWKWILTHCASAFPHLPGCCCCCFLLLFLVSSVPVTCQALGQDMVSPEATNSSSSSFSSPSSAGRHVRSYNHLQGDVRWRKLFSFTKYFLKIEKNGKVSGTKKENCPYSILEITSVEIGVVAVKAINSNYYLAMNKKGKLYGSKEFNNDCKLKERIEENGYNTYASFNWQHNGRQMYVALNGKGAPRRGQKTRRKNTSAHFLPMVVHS
`CCCCCCCCCCC(O)C1C=CC2C(=O)N(C)C(=O)C2N1Nc1cc(OC)c(OC)c(OC)c1` (stereo unspecified) displayed a composite z-score of -0.471. `C=C[C@H](C)[C@H](OC(=O)Nc1ccc(OC)cc1)c1ccc(OCCO)cc1` yielded a composite z-score of -1.12.

`COCCOC(=O)N1C(=O)[C@@]2(c3cc(C#CC4(O)CCCCCC4)ccc31)[C@H](c1ccc(OCCO)cc1)N1[C@H](c3ccccc3)[C@H](c3ccccc3)OC(=O)[C@H]1[C@@H]2C(=O)Nc1nc2ccccc2s1` showed a composite z-score of 1.05. Molecule `O=c1cccc(-c2ccco2)o1` registered a composite z-score of 0.955. Take `CN(C)C(=O)[C@@]1(Cc2ccccc2N=[N+]=[N-])N=C(c2ccc(OCCCO)cc2)O[C@H]1c1ccccc1`: the composite z-score stood at 0.607.

In turn, `CC(C)[C@H]1NC(=O)[C@@]23C(=O)N[C@@H](Cc4ccccc4)C2[C@H](C)[C@@]2(C)O[C@H]2C3/C=C/CCC/C=C/CNC(=O)[C@H](Cc2ccccc2)NC1=O` (stereo partly specified) had a composite z-score of 0.106. For `C=CCC(OC(C)=O)[C@@H]1[C@@H](N(Cc2cc3ccccc3o2)C(=O)c2ccc(-c3ccccc3)cc2)c2cc(OCCCO)ccc2N1C(=O)Cc1ccc(OC)cc1` (stereo partly specified), the composite z-score was 0.247. The molecule `[N-]=[N+]=NCc1ccccc1[C@H]1OC(c2ccc(OCCCO)cc2)=N[C@@]1(CCS(=O)(=O)c1ccccc1)C(=O)NCc1ccccc1` gave a composite z-score of 1.06. `CC(=O)n1cc(C(O)C2C=CC3C(=O)N(c4ccccc4)C(=O)C3N2Nc2ccc(C(C)C)cc2)c2ccccc21` (stereo unspecified) gave a composite z-score of 0.881. Then `C=C(COC)C(=O)CC[C@H](OC(C)=O)c1ccc(OCCO)cc1`, with 1.35; and `Cc1ccccc1C(O)C1C=CC2C(=O)NC(=O)C2N1Nc1ccc(Cl)cc1Cl` (stereo unspecified), with 0.904.
